According to the supplement of paper PMC3334620:
Over roughly 33,000 sequences, “E-score (-0.5 to 0.5)” has its median near -0.032; the highest 2% begin near 0.36. This is one part of a sample in which the highest values are shown more often than they occur.

What follows are sequences tested against T1, Sko1 (UniProt Q02100) (assay: PBM E-score (8-mer binding enrichment) (E-score (-0.5 to 0.5)); higher = stronger / more preferred TF binding). Conditions: protein concentration: 200 nM; construct: GST-full length.
T1 sequence: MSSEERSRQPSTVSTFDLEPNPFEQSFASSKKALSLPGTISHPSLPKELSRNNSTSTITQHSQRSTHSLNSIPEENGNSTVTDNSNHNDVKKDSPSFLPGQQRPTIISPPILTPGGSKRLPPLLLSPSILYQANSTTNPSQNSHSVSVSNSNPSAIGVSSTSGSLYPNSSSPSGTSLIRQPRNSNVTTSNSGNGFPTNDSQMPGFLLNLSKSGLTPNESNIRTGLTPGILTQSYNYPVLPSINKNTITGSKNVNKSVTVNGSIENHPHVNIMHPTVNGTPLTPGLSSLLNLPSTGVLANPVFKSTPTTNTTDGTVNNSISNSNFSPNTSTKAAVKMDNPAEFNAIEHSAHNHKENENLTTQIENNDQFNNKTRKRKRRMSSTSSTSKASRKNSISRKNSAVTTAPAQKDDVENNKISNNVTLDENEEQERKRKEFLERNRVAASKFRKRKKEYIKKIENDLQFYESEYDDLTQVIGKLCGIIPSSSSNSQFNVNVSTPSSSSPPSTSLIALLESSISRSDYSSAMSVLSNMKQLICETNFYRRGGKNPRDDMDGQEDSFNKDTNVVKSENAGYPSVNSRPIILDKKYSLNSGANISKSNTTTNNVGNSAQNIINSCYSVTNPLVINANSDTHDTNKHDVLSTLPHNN
Experimental: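 Universal 'all 10-mer' protein binding microarrays (Agilent AMADID 015681) probed with GST-tagged S. cerevisiae TFs (full-length or DBD) made by in vitro transcription/translation (PURExpress), about 100-200 nM. Bound TF was detected with fluorescent anti-GST. Each ungapped 8-mer (which stands for itself and its reverse complement) is scored by the PBM enrichment score (E-score), a modified Wilcoxon-Mann-Whitney statistic from -0.5 to +0.5, computed with the Universal PBM Analysis Suite. Scale: above 0.35 generally sequence-specific binding.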

Sequence | PBM E-score
CTAATGGA | -0.158
AGGCAAGC | -0.126
CGTTTACA | 0.138
CGCCAGGC | -0.227
CGTAGTAG | 0.309
CCCGATAC | -0.0866
CGTCAATC | 0.365
ACAGCTGT | -0.245
ACCGGTGG | -0.404
CGATGACA | 0.283
GTAACTGA | 0.126
CGCGTCAC | 0.41
CCTGCGGC | -0.427
GCACGTGC | 0.296
GACGTCTC | 0.384
AATAGCCA | 0.204
CACCTGTC | -0.232
GGTCGTAA | 0.249
GACGTGGA | 0.23
CGTATACA | 0.372
GGCGGACC | -0.321
GCGTGTCA | 0.216
AAACAGTA | 0.14
CCGACCAC | -0.182
GGTAAATA | 0.0846

Sequence | PBM E-score
AATGGGAC | -0.215
ACGTCGCG | 0.356
GTACGGAA | -0.00063
AGTCAGAC | -0.203
CCTACTAA | -0.18
GTCTTTAA | 0.178
CTGGGCTA | -0.317
GCTTAGCC | -0.313
AATACGGA | 0.138
CTGTCGTC | 0.21
TGTATTAA | 0.182
GGCGTATA | 0.148
CTAACCAG | -0.0782
AGACGTAA | 0.447
GACGTCAC | 0.487
ACGAGATA | 0.207
GACTTTGC | -0.117
ATGTCGGC | -0.12
AAACGTAT | 0.429
CCGTACCG | -0.208
AGCGACAG | -0.155
AGTGACTC | -0.0159
GCGCGTCC | -0.15
ACCAATGG | -0.28
ACGCGTCA | 0.436

Sequence | PBM E-score
ATGGGTCG | -0.179
TCTCGTAA | 0.276
ATGTAATA | 0.376
AGAGTTCC | -0.269
CGTTTTAC | 0.209
CCATGGAG | -0.266
GGCACGGA | -0.233
CACGTCGA | 0.278
AACTACGA | 0.198
ACGTTACC | 0.297
CTCGTCAC | 0.38
AGCTGACG | 0.347
GCCGAGAC | -0.218
CGATTACG | 0.448
ATATTACA | 0.175
GTGACAAA | 0.167
GAGAAACC | -0.146
AGTGCGTA | 0.376
TACACCGA | -0.177
ACACTAAT | 0.119
TCGCGTAA | 0.393
AGTTGAAT | 0.135
AAGTACCT | -0.0422
ATCTAGAG | -0.0987
GTTACATA | 0.251

Sequence | PBM E-score
ACCCGTCG | -0.238
ATGGACAC | 0.0118
CACTTACG | 0.382
TAACGCCA | 0.144
GTAGGCTA | 0.0728
AATTTACG | 0.332
ACGTAGAG | 0.387
ACTAATGG | 0.00996
AGGTGGTG | -0.0259
ACGTGGCT | 0.321
GCACGTTA | 0.274
AATGACGG | 0.388
CTACGTTA | 0.406
GCGTACAC | 0.213
CCCTGAGC | -0.145
CGTAACAG | 0.374
ATGCGTCG | 0.0928
AACGCAAT | 0.38
CGATGGAA | 0.106
AAGTGTCT | -0.135
ACGATTTA | 0.328
CCGTGACC | -0.28
ATGTCATG | 0.403
CGTTAATC | 0.168
TCGTCACA | 0.379

Sequence | PBM E-score
ACGTCAGC | 0.48
AGGTCACC | -0.128
AATTAGGT | 0.26
GCGTTGTA | 0.057
CCCTATGA | 0.0198
CCGTATTA | 0.152
CCGTAAAA | 0.053
AGCTTCCT | 0.0027
CTCCTTGA | -0.159
GTAATTAA | 0.237
ATCTTCGC | 0.1
CACTCCTC | -0.168
CGTGATGA | 0.36
AAGGATCC | -0.254
CAGATGGA | -0.0703
AATAACGG | 0.138
CTGTTCGA | -0.13
AATCGACG | 0.295
ATATGTCA | 0.339
ATGAAATG | -0.059
CGCACGTA | 0.408
CCGTCGTC | -0.0549
ACGGACTA | 0.0518
CCGGACTC | -0.16
ACTGAAGT | -0.0247

Sequence | PBM E-score
AACGCAAA | 0.175
CCTATGAC | 0.308
AGGTCACT | -0.0104
CGCCTGAC | 0.0438
GGCGTCAA | 0.235
GTCATGAA | 0.221
AAGTGACG | 0.445
CTGGGTTC | -0.145
CCGTAACC | -0.0904
CTTACGGA | 0.0115
CGCATACA | 0.0477
ACATCAAG | 0.242
CAGACCTA | 0.125
ACCTAGCG | -0.0355
AGACGTTC | 0.125
ACTCTCTG | -0.135
GACGTACA | 0.446
GGGCCAGA | -0.278
GGTCATCA | 0.207
AGAGCAGG | -0.126
AGACGCAA | 0.258
CGCTGTCC | -0.0275
AGGAGTGA | 0.0137
CATTGACG | 0.412
AGCCAGCT | -0.097

Sequence | PBM E-score
CATCCCTC | -0.245
CACTATCC | -0.124
TCCGTCGA | -0.0164
TACGCAAA | 0.415
CCACCAAG | -0.374
GTAATGGA | 0.402
ATCATGAA | 0.126
TACGTGAA | 0.425
ACCAACAA | 0.147
AGATTTCG | 0.114
AGCGAAAC | 0.163
CTATAGGA | 0.0338
ATCAGATC | -0.0621
ACTAGGGC | -0.211
AATGCTTA | -0.1
TCGTACGA | 0.282
AATCACGT | 0.429
CGTAACCA | 0.389
AGTCGGAA | -0.0901
ACAGGTTC | -0.291
AACGTAGC | 0.349
ACAGTCTG | -0.171
